Experimental data: PubChem BioAssay (Tox21)
Several values for one entry are separate records, joined by “and”; a condition that tells them apart may be missing. Identical values can stand only once. Inconclusive results are not listed. Entries that show only a call come without a potency. A structure can be active in one record and inactive in another. Activity calls are given as the source filed them. Unless noted, calls follow the shape of the dose curve; as a rule, active = well fitted curve in the direction sought with a large enough effect in the repeat runs; inconclusive = weak or mixed curves; inactive = no such curve, though single readings can be large; an effect the other way counts as inactive or inconclusive.

Columns and labels:
[1] = biological target: Aryl hydrocarbon receptor (Homo sapiens) (UniProt P35869); experiment: qHTS assay to identify small molecule that activate the aryl hydrocarbon receptor (AhR) signaling pathway (AID 743085);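 also: HG2L7.5c1 human HepG2 liver cells with stably integrated DRE-driven firefly reporter; series mostly up to about 70 µM; nearly all actives have a fitted effect of over 15% in size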
Summary of the method: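 A multiplexed format paired cell viability (CellTiter-Fluor fluorescence) with AhR-dependent luciferase output (ONE-Glo luminescence) in the same wells of HepG2 DRE-luc cells after 24 h compound exposure at 37C.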

[2] = qHTS assay to identify small molecule that activate the aryl hydrocarbon receptor (AhR) signaling pathway - cell viability counter screen (AID 743086); also: nearly all actives have a fitted effect of over 45% in size; also: potency is read from the fitted curve at half-maximal effect
Summary of the method: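 Cytotoxicity counter screen: CellTiter-Fluor signal (30 min, 37 C) in 4000 HepG2 cells/well carrying the DRE-luciferase reporter, following 24 h compound exposure at 37 C.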

[3] = biological target: Peroxisome proliferator-activated receptor gamma (Homo sapiens) (UniProt P37231); experiment: qHTS assay to identify small molecule agonists of the peroxisome proliferator-activated receptor gamma (PPARg) signaling pathway (AID 743094; active = well fitted activation curve with a large enough effect in the signal ratio in the repeat runs, not every such curve was filed as active; the % refers to the signal ratio)
Summary of the method: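 Beta-lactamase FRET fluorescence was the read-out after a 1 h room-temperature substrate step, following 17 h compound treatment at 37C of HEK293H cells expressing a UAS-driven bla reporter responsive to PPARg.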

[4] = biological target: Peroxisome proliferator-activated receptor gamma (Homo sapiens) (UniProt P37231); experiment: qHTS assay to identify small molecule antagonists of the peroxisome proliferator-activated receptor gamma (PPARg) signaling pathway (AID 743191; calls by dose curve; also: series mostly up to about 63 µM; nearly all actives have a fitted effect of over 30% in size)
Summary of the method: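 Beta-lactamase reporter under UAS control in HEK293H PPARg-bla cells; compound treatment 17 h at 37C. Read-out: fluorescence intensity after 1 h room-temperature incubation with LiveBLAzer B/G FRET substrate.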

[5] = qHTS assay to identify small molecule antagonists of the peroxisome proliferator-activated receptor gamma (PPARg) signaling pathway - cell viability counter screen (AID 743194); also: nearly all actives have a fitted effect of over 55% in size
Summary of the method: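 Viability was measured as CellTiter-Glo luminescence in GeneBLAzer PPARg UAS-bla HEK293H cells. These cells had been exposed 17 h at 37 C to compounds together with rosiglitazone at 50 nM final, with the beta-lactamase readout taken in the same wells.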

[6] = qHTS assay for small molecule agonists of the antioxidant response element (ARE) signaling pathway (AID 743202; active = well fitted activation curve with a large enough effect in the signal ratio in the repeat runs, not every such curve was filed as active; the % refers to the signal ratio)
Summary of the method: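 An ARE-responsive beta-lactamase gene stably integrated in HepG2 cells serves as reporter. After 5 h plating and 16 h compound incubation at 37 C, fluorescence of the B/G FRET substrate was measured.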

[7] = qHTS assay for small molecule agonists of the antioxidant response element (ARE) signaling pathway - cell viability counter screen (AID 743203; calls by dose curve; also: nearly all actives have a fitted effect of over 55% in size)
Summary of the method: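 HepG2 cells carrying ARE-driven beta-lactamase; 2,000 cells/well; 5 hrs plating; compound pinned from DMSO; 16 hrs 37C/5% CO2; CellTiter-Glo added; 30 min RT; luminescence.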

[8] = qHTS assay for small molecule activators of the heat shock response signaling pathway - cell viability counter screen (AID 743209); also: nearly all actives have a fitted effect of over 50% in size
Summary of the method: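 Luminescence from CellTiter-Glo, added after the beta-lactamase FRET read, gave the viability signal. Cells were HSE-bla HeLa treated with DMSO-dissolved compounds for 5 h at 37 C following overnight plating.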

[9] = qHTS assay for small molecule activators of the heat shock response signaling pathway (AID 743210; active = well fitted activation curve with a large enough effect in the signal ratio in the repeat runs, with a control signal flat, not every such curve was filed as active; the % refers to the signal ratio;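 also: HeLa cells with beta-lactamase reporter driven by heat shock elements; series mostly up to about 63 µM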)
Summary of the method: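 In HSE-bla HeLa cells, 5 h compound incubation (37 C) precedes addition of LiveBLAzer B/G substrate; after 2.5 h at room temperature, fluorescence intensity indicates reporter induction.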

[10] = qHTS assay to identify small molecule agonists of the peroxisome proliferator-activated receptor delta (PPARd) signaling pathway - cell viability counter screen (AID 743211); also: nearly all actives have a fitted effect of over 55% in size
Summary of the method: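 Tox21 library compounds, delivered in DMSO, were incubated 17 h with PPARd-bla HEK293H cells; cytotoxicity was taken from CellTiter-Glo luminescence read 30 min after reagent addition.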

[11] = biological target: Peroxisome proliferator-activated receptor delta (Homo sapiens) (UniProt Q03181); experiment: qHTS assay to identify small molecule agonists of the peroxisome proliferator-activated receptor delta (PPARd) signaling pathway (AID 743212; calls by dose curve)
Summary of the method: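 HEK293H UAS-bla reporter cells, human PPARd system; compounds delivered in DMSO after 5 h plating, then at 37 C. Beta-lactamase FRET read, 2 h RT substrate step.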

[12] = qHTS assay to identify small molecule antagonists of the peroxisome proliferator-activated receptor delta (PPARd) signaling pathway - cell viability counter screen (AID 743213); also: nearly all actives have a fitted effect of over 50% in size
Summary of the method: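 In this counter screen, HEK293H cells carrying a UAS-beta-lactamase reporter are co-treated with test compounds and 300 nM L165041 (final) for 17 h at 37 C; cell viability is quantified by CellTiter-Glo luminescence.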

[13] = biological target: Peroxisome proliferator-activated receptor delta (Homo sapiens) (UniProt Q03181); experiment: qHTS assay to identify small molecule antagonists of the peroxisome proliferator-activated receptor delta (PPARd) signaling pathway (AID 743215; active = well fitted inhibition curve with a large enough effect in the signal ratio in the repeat runs, not every such curve was filed as active; the % refers to the signal ratio;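 also: cells stimulated with agonist L165041 at 300 nM final during compound exposure; series mostly up to about 62 µM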)
Summary of the method: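 Read-out is beta-lactamase FRET fluorescence, measured 2 h after substrate addition at room temperature. Beforehand, UAS-bla HEK293H cells carrying the PPARd reporter were exposed to compounds with L165041 at 300 nM final for 17 h at 37 C.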

[14] = biological target: Bile acid receptor (Homo sapiens) (UniProt Q96RI1); experiment: qHTS assay to identify small molecule antagonists of the farnesoid-X-receptor (FXR) signaling pathway (AID 743217; active = well fitted inhibition curve with a large enough effect in the signal ratio in the repeat runs, not every such curve was filed as active; the % refers to the signal ratio)
Summary of the method: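 HEK 293T FXR-UAS-bla, 5000 cells/well; compound + CDCA 50 uM final; 16 h, 37 °C; B/G FRET substrate 2 h RT; fluorescence.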

[15] = qHTS assay to identify small molecule agonists of the farnesoid-X-receptor (FXR) signaling pathway - cell viability counter screen (AID 743218); also: nearly all actives have a fitted effect of over 45% in size
Summary of the method: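 HEK 293T FXR-bla cells; 5 h pre-incubation, 16 h compound exposure at 37 C; LiveBLAzer substrate 2 h RT, then CellTiter-Glo 30 min RT, luminescence.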

[16] = biological target: Bile acid receptor (Homo sapiens) (UniProt Q96RI1); experiment: qHTS assay to identify small molecule agonists of the farnesoid-X-receptor (FXR) signaling pathway (AID 743220; active = well fitted activation curve with a large enough effect in the signal ratio in the repeat runs, not every such curve was filed as active; the % refers to the signal ratio)
Summary of the method: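 Beta-lactamase reporter under UAS control in GeneBLAzer FXR HEK 293T cells (5000/well) measured with LiveBLAzer FRET substrate after 2 h at room temperature. Compound exposure lasted 16 h at 37C.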

[17] = qHTS assay to identify small molecule antagonists of the farnesoid-X-receptor (FXR) signaling pathway - cell viability counter screen (AID 743221; active = well fitted cell-killing curve with a large enough effect in the repeat runs, not every such curve was filed as active; also: nearly all actives have a fitted effect of over 50% in size)
Summary of the method: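 Cytotoxicity is taken from ATP luminescence (CellTiter-Glo, 30 min, room temperature) in FXR-bla HEK 293T cells previously incubated 16 h at 37 C with compound and chenodeoxycholic acid at 50 uM final.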

[18] = qHTS assay to identify small molecule agonists of the vitamin D receptor (VDR) signaling pathway - cell viability counter screen (AID 743224); also: series mostly up to about 63 µM; nearly all actives have a fitted effect of over 50% in size
Summary of the method: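 Luminescence from CellTiter-Glo, read after 30 min at room temperature, reports viability of VDR-bla cells treated with compounds for 16 h at 37C in the wells used for the beta-lactamase FRET read.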

[19] = biological target: Vitamin D3 receptor (Homo sapiens) (UniProt P11473); experiment: qHTS assay to identify small molecule agonists of the vitamin D receptor (VDR) signaling pathway (AID 743222; calls by dose curve)
Summary of the method: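 VDR-bla cells, 2,000/well; 4 h preincubation 37C; cpd (DMSO) 16 h; LiveBLAzer B/G substrate 2 h RT; fluorescence intensity read.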

[20] = biological target: Vitamin D3 receptor (Homo sapiens) (UniProt P11473); experiment: qHTS assay to identify small molecule antagonists of the vitamin D receptor (VDR) signaling pathway (AID 743223; active = well fitted inhibition curve with a large enough effect in the signal ratio in the repeat runs, not every such curve was filed as active; the % refers to the signal ratio)
Summary of the method: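 Quantitative HTS in VDR-bla reporter cells stimulated with 1alpha,25-dihydroxyvitamin D3, 3 nM final. Compound exposure 16 h, 37C, 5% CO2. Read-out: beta-lactamase FRET substrate fluorescence, 2 h RT.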

Sequence of Peroxisome proliferator-activated receptor delta (Homo sapiens) (Q03181 whole entry, looked up): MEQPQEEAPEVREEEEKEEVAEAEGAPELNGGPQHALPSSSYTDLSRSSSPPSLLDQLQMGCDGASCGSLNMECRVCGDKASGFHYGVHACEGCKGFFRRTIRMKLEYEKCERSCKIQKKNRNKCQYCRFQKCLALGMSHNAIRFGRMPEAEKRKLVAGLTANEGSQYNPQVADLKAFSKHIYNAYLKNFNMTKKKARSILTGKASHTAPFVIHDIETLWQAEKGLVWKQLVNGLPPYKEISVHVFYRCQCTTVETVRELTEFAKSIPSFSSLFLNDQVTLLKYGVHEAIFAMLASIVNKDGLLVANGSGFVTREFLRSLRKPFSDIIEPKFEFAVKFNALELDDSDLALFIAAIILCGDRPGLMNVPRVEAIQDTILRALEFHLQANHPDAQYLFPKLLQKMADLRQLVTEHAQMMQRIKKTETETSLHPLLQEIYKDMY
Sequence of Aryl hydrocarbon receptor (Homo sapiens) (P35869 whole entry, looked up): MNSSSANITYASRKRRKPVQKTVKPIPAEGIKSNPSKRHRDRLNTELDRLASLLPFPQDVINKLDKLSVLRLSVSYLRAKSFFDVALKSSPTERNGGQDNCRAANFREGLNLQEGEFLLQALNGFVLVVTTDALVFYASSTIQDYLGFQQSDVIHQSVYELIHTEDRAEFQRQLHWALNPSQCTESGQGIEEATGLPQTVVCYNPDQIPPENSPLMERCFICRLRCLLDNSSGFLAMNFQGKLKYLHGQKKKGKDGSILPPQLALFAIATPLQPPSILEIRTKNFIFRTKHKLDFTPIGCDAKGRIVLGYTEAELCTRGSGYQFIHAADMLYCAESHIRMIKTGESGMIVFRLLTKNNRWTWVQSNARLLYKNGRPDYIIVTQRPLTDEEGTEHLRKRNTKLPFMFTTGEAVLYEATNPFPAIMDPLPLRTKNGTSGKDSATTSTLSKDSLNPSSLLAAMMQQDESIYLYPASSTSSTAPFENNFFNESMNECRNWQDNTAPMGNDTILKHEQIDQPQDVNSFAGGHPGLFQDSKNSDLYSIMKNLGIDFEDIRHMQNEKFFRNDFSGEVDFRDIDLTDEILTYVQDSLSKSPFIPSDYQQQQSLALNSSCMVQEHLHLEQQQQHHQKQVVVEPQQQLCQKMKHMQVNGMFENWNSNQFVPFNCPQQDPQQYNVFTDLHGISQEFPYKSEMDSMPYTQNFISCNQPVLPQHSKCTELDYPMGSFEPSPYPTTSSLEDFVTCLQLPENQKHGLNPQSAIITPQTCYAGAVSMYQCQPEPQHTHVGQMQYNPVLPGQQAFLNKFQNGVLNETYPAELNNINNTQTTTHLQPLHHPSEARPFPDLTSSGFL
Sequence of Vitamin D3 receptor (Homo sapiens) (P11473 whole entry, looked up): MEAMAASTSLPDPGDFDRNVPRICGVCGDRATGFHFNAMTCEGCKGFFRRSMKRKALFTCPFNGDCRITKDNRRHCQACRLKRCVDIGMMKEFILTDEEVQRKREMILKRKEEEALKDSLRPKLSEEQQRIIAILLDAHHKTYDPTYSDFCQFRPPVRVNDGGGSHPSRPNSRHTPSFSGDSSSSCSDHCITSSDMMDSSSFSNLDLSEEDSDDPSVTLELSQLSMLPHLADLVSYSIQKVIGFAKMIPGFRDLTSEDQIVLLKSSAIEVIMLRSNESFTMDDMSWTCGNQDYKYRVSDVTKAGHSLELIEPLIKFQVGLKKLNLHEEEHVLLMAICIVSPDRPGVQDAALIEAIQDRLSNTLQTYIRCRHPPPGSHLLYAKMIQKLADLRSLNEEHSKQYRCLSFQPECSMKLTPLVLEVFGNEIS
Sequence of Bile acid receptor (Homo sapiens) (Q96RI1 whole entry, looked up): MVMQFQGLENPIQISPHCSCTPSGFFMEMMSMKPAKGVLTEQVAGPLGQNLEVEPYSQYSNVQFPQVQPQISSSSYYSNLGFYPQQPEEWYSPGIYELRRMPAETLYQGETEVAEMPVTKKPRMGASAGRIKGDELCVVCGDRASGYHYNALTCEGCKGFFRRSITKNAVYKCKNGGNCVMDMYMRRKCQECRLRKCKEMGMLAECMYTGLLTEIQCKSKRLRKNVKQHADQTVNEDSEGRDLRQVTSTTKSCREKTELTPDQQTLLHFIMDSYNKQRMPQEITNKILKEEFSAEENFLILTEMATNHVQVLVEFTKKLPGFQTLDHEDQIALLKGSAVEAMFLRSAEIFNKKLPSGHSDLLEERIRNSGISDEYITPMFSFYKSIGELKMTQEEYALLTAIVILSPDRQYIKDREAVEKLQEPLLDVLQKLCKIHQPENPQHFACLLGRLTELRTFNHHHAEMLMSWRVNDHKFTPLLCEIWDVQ
Sequence of Peroxisome proliferator-activated receptor gamma (Homo sapiens) (P37231 whole entry, looked up): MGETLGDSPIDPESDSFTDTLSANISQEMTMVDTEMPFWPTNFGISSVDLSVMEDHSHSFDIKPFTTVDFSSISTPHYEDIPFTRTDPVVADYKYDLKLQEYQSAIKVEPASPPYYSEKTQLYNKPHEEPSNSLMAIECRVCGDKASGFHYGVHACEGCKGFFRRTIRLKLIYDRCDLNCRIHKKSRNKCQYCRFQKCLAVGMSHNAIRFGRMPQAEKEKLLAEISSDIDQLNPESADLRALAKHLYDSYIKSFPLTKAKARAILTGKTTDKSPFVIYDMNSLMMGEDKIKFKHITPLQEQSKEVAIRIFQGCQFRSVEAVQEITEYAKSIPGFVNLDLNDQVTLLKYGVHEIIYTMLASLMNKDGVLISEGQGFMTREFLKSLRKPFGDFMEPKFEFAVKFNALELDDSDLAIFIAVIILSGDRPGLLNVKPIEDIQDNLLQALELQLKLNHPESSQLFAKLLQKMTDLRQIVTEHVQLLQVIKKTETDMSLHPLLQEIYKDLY

| SMILES | Potency [1] | Potency [2] | outcome [3] | outcome [4] | outcome [5] | Potency [6] | outcome [7] | outcome [8] | outcome [9] | outcome [10] | outcome [11] | outcome [12] | outcome [13] | Potency [14] | outcome [15] | outcome [16] | outcome [17] | outcome [18] | outcome [19] | outcome [20] |
| --- | --- | --- | --- | --- | --- | --- | --- | --- | --- | --- | --- | --- | --- | --- | --- | --- | --- | --- | --- | --- |
| O=c1cc[nH]c(=S)[nH]1 | inactive | inactive | inactive | inactive | inactive | inactive | inactive | inactive | inactive | inactive | inactive | inactive | inactive | inactive | inactive | inactive | inactive | inactive | – | – |
| O=C(C1CCCCC1)N1CC(=O)N2CCc3ccccc3C2C1 (stereo not given) | inactive | inactive | inactive | inactive | inactive | inactive | inactive | inactive | inactive | inactive | inactive | inactive | inactive | – | inactive | – | inactive | inactive | inactive | inactive |
| CCCC(O)C(CC)CO (stereo not given) | inactive | inactive | inactive | inactive | inactive | inactive | inactive | inactive | inactive | inactive | inactive | inactive | inactive | – | inactive | – | inactive | inactive | – | – |
| Nc1ccc(S(=O)(=O)Nc2nccs2)cc1 | inactive | inactive | inactive | inactive | inactive | inactive | inactive | inactive | inactive | inactive | inactive | inactive | inactive | – | inactive | – | inactive | inactive | inactive | inactive |
| CCCCC(CC)COC(=O)/C=C/c1ccc(OC)cc1 (stereo not given) | inactive | inactive | inactive | inactive | inactive | inactive | inactive | inactive | inactive | inactive | inactive | inactive | inactive | – | inactive | – | inactive | inactive | inactive | inactive |
| O=C1NC(=O)c2ccccc21 | inactive | inactive | inactive | inactive | inactive | inactive | inactive | inactive | inactive | inactive | – | inactive | – | inactive | inactive | inactive | inactive | inactive | inactive | inactive |
| O=C(O)c1cc(N=Nc2ccc(S(=O)(=O)Nc3ccccn3)cc2)ccc1O | inactive | inactive and 27.4 µM (active) and 30.6 µM (active) | inactive | inactive | inactive | inactive | inactive | inactive | inactive | inactive | inactive | inactive | inactive | – | inactive | – | inactive | inactive | inactive | inactive |
| Cc1cn([C@H]2C[C@H](N=[N+]=[N-])[C@@H](CO)O2)c(=O)[nH]c1=O | inactive | inactive | inactive | inactive | inactive | inactive | inactive | inactive | inactive | inactive | inactive | inactive | inactive | inactive | inactive | inactive | inactive | inactive | inactive | inactive |
| OCCc1ccccc1 | inactive | inactive | inactive | inactive | inactive | inactive | inactive | inactive | inactive | inactive | inactive | inactive | inactive | inactive | inactive | inactive | inactive | inactive | – | – |
| CCCCOC(=O)CC(CC(=O)OCCCC)(OC(C)=O)C(=O)OCCCC | inactive | inactive | inactive | inactive | inactive | inactive | inactive | inactive | inactive | inactive | inactive | inactive | inactive | inactive | inactive | inactive | inactive | inactive | inactive | inactive |
| O=C(c1ccccc1)C(O)c1ccccc1 (stereo not given) | inactive | inactive | inactive | inactive | inactive | inactive | inactive | inactive | inactive | inactive | inactive | inactive | inactive | – | inactive | – | inactive | inactive | inactive | inactive |
| Cc1cc(=O)[nH]c(=S)[nH]1 | inactive | inactive | inactive | inactive | inactive | inactive | inactive | inactive | inactive | inactive | inactive | inactive | inactive | inactive | inactive | inactive | inactive | inactive | inactive | inactive |
| C1N2CN3CN1CN(C2)C3 | inactive | inactive | inactive | inactive | inactive | inactive | inactive | inactive | inactive | inactive | inactive | inactive | inactive | inactive | inactive | inactive | inactive | inactive | inactive | inactive |
| O=C(O)CCC(=O)O | inactive | inactive | inactive | inactive | inactive | inactive | inactive | inactive | inactive | inactive | inactive | inactive | inactive | inactive | inactive | inactive | inactive | inactive | inactive | inactive |
| Cc1ccc(S(=O)(=O)NC(=O)NN2CCCCCC2)cc1 | inactive | inactive | inactive | inactive | inactive | inactive | inactive | inactive | inactive | inactive | inactive | inactive | inactive | – | inactive | – | inactive | inactive | inactive | inactive |
| Cc1noc(NS(=O)(=O)c2ccc(N)cc2)c1C | inactive | inactive | inactive | inactive | inactive | inactive | inactive | inactive | inactive | inactive | inactive | inactive | inactive | inactive | inactive | inactive | inactive | – | – | – |
